The source of these data is PubChem BioAssay AID372 (MTDP, 2006).

Structures are written as SMILES. Among all 100,000 compounds or so, about 770 (0.77%) were called active. No stated cut-off is given here; in the data, active means inhibition above about 50%; inactive means the rest. Shown is part of a subset that was picked to be rich in actives.

In the test the target is Gag-Pol polyprotein (Human immunodeficiency virus type 1 group M subtype B (isolate HXB2)) (UniProt P04585). Put plainly: RNase H inhibition, HIV 1 Gag Pol polyprotein, FRET biochemical assay, screening (AID 372). The note with it: HIV-1 RT RNase H, FRET RNA/DNA substrate fluorescence; at 10 µM; stronger effect = higher value.
As usually defined, the inhibition is the drop in the measured response relative to a control, in per cent. Regarding `Cc1c(N2C(=O)S/C(=C\c3ccc([N+](=O)[O-])cc3)C2=O)c(=O)n(-c2ccccc2)n1C`, the inhibition is 3% (inactive).

For the compound `Cc1ccc(OCC(=O)Nc2cccc(-c3nc4cc(Cl)ccc4o3)c2C)c(C)c1`, the inhibition is 27% (inactive).

In the case of `Nc1ccc[n+](CC(=O)c2ccccc2)c1`, the inhibition is 2% (inactive).

With `Cc1ccc(C(=O)Nc2sc3c(c2C(N)=O)CCCCCC3)cc1`, the inhibition is 32% (inactive).

As for `O=C(Nc1c(Cl)cccc1Cl)c1ccccc1`, the inhibition was 7% (inactive).

With `CC1=NN(c2ccc(S(N)(=O)=O)cc2)C(=O)/C1=C\c1ccc(-c2ccc(Cl)cc2)o1`, the inhibition was 43% (inactive).

As to `O=C(N/N=C/c1ccc(Cl)cc1Cl)c1ccccc1Cl`, the inhibition was 5% (inactive).

Take `COc1ccc(/C(C)=N/NC(=O)c2ccncc2)c(OC)c1OC`: the inhibition was 5% (inactive).

Turning to `Cc1ccc(N(CC(=O)N/N=C/c2cccc(Cl)c2)S(=O)(=O)c2ccc(F)cc2)cc1`, the inhibition was 13% (inactive).

Take `O=C(NCC1CCCO1)/C(=C/c1cccc(Oc2ccccc2)c1)NC(=O)c1ccccc1` (configuration not stated): the inhibition was 0% (inactive).

On to `CCOc1ccc(C(=O)NC(=S)Nc2cc(-c3nc4ccc(C)cc4o3)ccc2Cl)cc1`, for which the inhibition is 29% (inactive).

For the compound `Cc1cccc(-n2c(C)cc(/C=N/NC(N)=O)c2C)c1`, the inhibition is 29% (inactive).

With `COc1ccccc1NC(=O)CN(c1ccc(Cl)cc1Cl)S(=O)(=O)c1ccccc1`, the inhibition was 13% (inactive).

Turning to `COc1cccc(OCCOc2ccc(Br)cc2/C=C2/SC(=S)NC2=O)c1`, the inhibition was 55% (active).

In the case of `COc1cccc(/C=C2\C(=O)NC(=O)N(c3ccc(Cl)c(Cl)c3)C2=O)c1`, the inhibition is 1% (inactive).

Consider `CC1CCN(C(=O)CN2C(=O)c3cccc4cccc(c34)C2=O)CC1`, for which the inhibition was 7% (inactive).

With `O=[N+]([O-])c1ccc(Cl)cc1NC(c1ccccc1)c1ccccc1`, the inhibition was 12% (inactive).

For the compound `O=C(Nc1cccc(-c2nc3cc(Cl)ccc3o2)c1)c1ccc2c(c1)OCCO2`, the inhibition was 9% (inactive).

Regarding `Cc1ccc(C(=O)NC(=S)Nc2ccc3oc(-c4ccc(Cl)cc4)nc3c2)cc1C`, the inhibition was 8% (inactive).

On to `COc1cccc(NC(=O)c2ccc(C(C)(C)C)cc2)c1`, for which the inhibition was 11% (inactive).

Take `CCc1ccc(OCC(=O)Nc2ccc3c(c2)C(=O)c2ccccc2C3=O)cc1`: the inhibition is 27% (inactive).

As to `O=C(Nc1ccc2oc(-c3cccc(Cl)c3)nc2c1)c1cccc(F)c1`, the inhibition is 50% (active).

`O=C(/C=C/c1ccco1)Nc1nc2ccc(Br)cc2s1`: the inhibition is 59% (active).

For the compound `CC(C)(Cc1ccc(O)cc1)NC(=O)Cc1ccccc1`, the inhibition was 6% (inactive).

Turning to `Cc1cc2nn(-c3ccccc3)nc2cc1NC(=O)/C=C/c1ccc(Cl)cc1`, the inhibition is 54% (active).

As for `COc1cc(C=O)ccc1OCCCOc1ccc([N+](=O)[O-])cc1Cl`, the inhibition was 29% (inactive).

For `Cc1ccc([N+](=O)[O-])cc1/C=C1/C=C(c2ccccc2)OC1=O`, the inhibition was 57% (active).

With `CN1C(=O)/C(=C/c2cccn2-c2ccc([N+](=O)[O-])cc2)SC1=S`, the inhibition was 42% (inactive).

Regarding `CC(=O)NCCc1c(C)n(Cc2ccccc2)c2ccccc12`, the inhibition is 2% (inactive).

For the compound `Cn1ccnc1SCC(=O)n1c2c(c3ccccc31)CCCC2`, the inhibition was 0% (inactive).

Take `O=C(N/N=C/c1cccc(Cl)c1Cl)c1ccc(O)cc1`: the inhibition is 0% (inactive).

In the case of `O=C(O)c1ccc(-c2ccc(/C=N/N3C(=O)C4C5C=CC(CC5)C4C3=O)o2)cc1` (configuration not stated), the inhibition is 2% (inactive).

As for `COc1cc(/C=C(\C#N)c2nc3ccccc3s2)cc(OC)c1O`, the inhibition was 54% (active).

On to `O=C1C(Cc2ccccc2)S/C(=N/N=C/c2cccc([N+](=O)[O-])c2)N1c1ccccc1` (configuration not stated), for which the inhibition was 20% (inactive).

As to `O=C1NC(=S)S/C1=C\c1cn(Cc2ccc(Cl)cc2)c2ccccc12`, the inhibition was 31% (inactive).

Take `COc1ccc(N/C(C)=C/C(=O)ONC(=O)c2ccccc2)cc1`: the inhibition was 5% (inactive).

As to `O=C(NN1C(=O)/C(=C/c2ccc(O)c(O)c2)SC1=S)c1ccccc1Br`, the inhibition is 50% (active).

As to `CCCc1cc2c(-c3ccccc3)cc(=O)oc2cc1OCc1ccc(C(=O)O)o1`, the inhibition is 59% (active).

Take `CN(C)c1ccc(-c2c3cc(O)c(=O)cc-3oc3cc(O)c(O)cc23)cc1`: the inhibition was 63% (active).

Regarding `CS(=O)(=O)N1CCN(Cc2ccccc2Cl)CC1`, the inhibition is 0% (inactive).

With `N#C/C(=C\c1cccc(Br)c1)c1nc(-c2cccc([N+](=O)[O-])c2)cs1`, the inhibition is 22% (inactive).

In the case of `O=C1C(=O)N(c2ccccc2)C(c2ccc([N+](=O)[O-])cc2)/C1=C(/O)c1ccccn1` (configuration not stated), the inhibition is 0% (inactive).

With `Cc1ccc(NCC(=O)N/N=C\c2c(Br)cc(Br)c(O)c2Br)cc1`, the inhibition was 17% (inactive).

On to `CCOC(=O)c1ccc(NC(=O)Nc2nc(-c3ccccc3)cs2)cc1`, for which the inhibition is 0% (inactive).

For the compound `O=C1c2ccccc2C(=O)c2c(O)c([N+](=O)[O-])cc(O)c21`, the inhibition is 20% (inactive).

Turning to `COc1ccc(-c2nc3cc(NC(=O)c4ccc(C)c([N+](=O)[O-])c4)ccc3o2)cc1`, the inhibition was 61% (active).

Take `COC(=O)CN1C(=O)c2cccc3cccc(c23)C1=O`: the inhibition was 7% (inactive).

For the compound `CCOC(=O)c1sc(N/N=C/c2ccccc2C(F)(F)F)nc1C`, the inhibition was 15% (inactive).

For `Cc1ccc(S(=O)(=O)N2CCC(CN3C(=O)c4cccc5cccc(c45)C3=O)CC2)cc1`, the inhibition is 25% (inactive).

Regarding `O=P(O)(OC(c1ccccc1)C(F)(F)F)c1ccccc1` (configuration not stated), the inhibition was 2% (inactive).

Turning to `O=C1NC(=O)N(c2cccc(F)c2)C(=O)/C1=C/c1cccn1-c1ccccc1`, the inhibition was 24% (inactive).

Turning to `O=C(N/N=C/c1ccc(F)cc1)c1cc(-c2ccc3ccccc3c2)n[nH]1`, the inhibition is 17% (inactive).

As to `COc1ccc(/C=C/C(=O)Nc2ccc(I)cc2)cc1OC`, the inhibition is 16% (inactive).

Turning to `O=C1NN(c2ccc(I)cc2)C(=O)/C1=C\c1ccc(F)cc1`, the inhibition was 0% (inactive).

As to `CC(=O)c1cccc(NC(=O)/C(=C/c2ccc(Br)cc2)NC(=O)c2ccccc2)c1`, the inhibition was 6% (inactive).

As for `CCOc1ccc(NC(=O)CSc2nc3ccccc3s2)cc1`, the inhibition is 10% (inactive).

On to `Cc1ccc(/C=C2/SC(=O)N(CO)C2=O)cc1`, for which the inhibition is 0% (inactive).
